Screens: PubChem BioAssay, National Center for Advancing Translational Sciences (NCATS)
The entries come from a sample that favours hits as a whole.
MARV entry inh – Marburg virus entry inhibition | Potency, µM (highest dose often 37.8 µM), for the others: at the highest dose activity change, negative = inhibition, usual class: inhibitors | 1.8% of 300,000 active | Marburg virus pseudotyped entry inhibition, cell reporter | AID 540276; calls by dose curve; tested in HEK293 cells; note: potency is the fitted concentration of half-maximal effect; % is set by controls: 0 for no effect and ±100 for the full control effect
CHX counter – counter-screen hit for Shiga toxin inhibitors, cycloheximide; cell reporter, cycloheximide protein synthesis inhibition counterscreen; max response, %; 12% of 300,000 active; in the data active = max response mostly above about 13%, no sharp cut-off; inactive = mostly below about 14%; note: read at 38.3 µM for the half of the compounds with a filed dose; 0% is about no effect
LASV entry inh – inhibitors of Lassa virus binding or cell entry; 1.2% of 300,000 active; Lassa virus pseudotype entry inhibition, cell reporter; Potency, µM (titrated, usually from 37.9 µM), inactives show top-dose activity change, negative = inhibition, most hits filed as inhibitors; calls by dose curve; tested in HEK293 cells; note: potency is the fitted concentration of half-maximal effect; % is set by controls: 0 for no effect and ±100 for the full control effect; nearly all actives have a fitted effect of over 50% in size
AMA1 RON2 block – AMA1-RON2 (P. falciparum) interaction inhibition. 0.2% of 360,000 active. AlphaScreen AMA1-biotinylated RON2 peptide binding. Potency, µM (highest dose often 58.2 µM), without a hit: at the top dose activity change, negative = inhibition, usual class: inhibitors; active = well fitted inhibition curve with a large enough effect; inconclusive = small, poorly fitted or top-dose-only effect; inactive = no such curve, though single readings can be large or run the other way;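 note: potency is the fitted concentration of half-maximal effect; 0% = vehicle wells and -100% = peptide control; nearly all actives have a fitted effect of over 45% in size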
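AMA1 (3D7) with his tag at 25 nM final met compounds first, then biotinylated RON2 peptide at 25 nM; detection used donor plus acceptor beads, 10 µg/mL apiece, read by AlphaScreen after 30 min at room temperature.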
Shiga toxin inh – Shiga toxin inhibition | Vero cells, Shiga toxin protein synthesis inhibition reporter | AID 2315 | inhibition, % at 38.7 µM | 9.2% of 290,000 active; in the data active = inhibition mostly above about 28%, no sharp cut-off; inactive = mostly below about 43%; note: 0% is about no effect
An asterisk follows results filed as active; ? = inconclusive; . = no result given; [ ] = remark or other dose.

SMILES	MARV entry inh	CHX counter	LASV entry inh	AMA1 RON2 block	Shiga toxin inh
CC1=C(C(=O)N2CCOCC2)CC(CC(=O)NC2CCCCC2)C(=O)N1Cc1ccc(F)cc1 (stereo not given)	.	.	.	-2%	.
Cc1ccc(N(CC(=O)NC(C)(C)C)C(=O)CS(=O)CC(=O)Nc2ccc3c(c2)OCO3)cc1 (stereo not given)	.	0	.	-4%	-9
CCCC(=O)NC(=S)Nc1ccc(Cl)cn1	?	30*	?	58%	55
CN(C)C(=O)N1CCCC(C(=O)NCCc2ccccc2)C1 (stereo not given)	14%	26*	8%	0%	95*
CC1CCCN(C(=S)NCCc2ccccc2)C1 (stereo not given)	-29%	26*	?	-11%	54*
Cn1cc(C(=O)NS(=O)(=O)Nc2ccc(Br)cn2)c2ccccc21	?	26*	?	-2%	22*
CC1=C(C(=O)Nc2ccc(Cl)cc2)C(c2ccc(C(F)(F)F)cc2)n2nnnc2N1 (stereo not given)	-3%[46.1 µM]	.	8%[46.1 µM]	.	.
C/C=C(\CS(=O)(=O)c1ccccc1)S(=O)(=O)c1ccccc1	-30%	15*	-5%	26%	44*
Cn1cccc1/C=N/NC(=O)c1ccccn1	.	31*	.	91%	84*
COc1ccc(NC(=O)Nc2ccccc2F)cc1Cl	?	32*	?	-14%	99*
COc1cc(/C=N/N=C2/C(=O)Nc3ccccc32)ccc1O	?	23*	16%	4%[11.6 µM]	0
COc1cc(CN(C)CC(=O)c2[nH]c(C)c(C(C)=O)c2C)ccc1OC(F)F	?	-2	-23%	-1%	7
O=C(Nc1ccn(Cc2ccc(Cl)cc2)n1)c1ccc2c(c1)OCO2	16%	22	4%	-2%	50*
CC(C)(C(=O)N1CCC1(C)C(=O)NS(=O)(=O)c1ccc(C#N)cc1)c1ccccc1 (stereo not given)	.	.	.	0%	.
Nc1ccc(-c2cc(-c3ccc(N)cc3)nc(-c3ccccc3)n2)cc1	-2%	5	?	-7%	-4
CCOC(=O)C1NNN2C3CCCCC3C(N(CC)CC)NC12 (stereo not given)	18%[46.1 µM]	.	.	.	.
O=C1Nc2ccccc2/C1=N\N=C\c1ccc(O)c(O)c1	-3%	9	?	-25%	5
CCCN(CCC)CCNC(=O)Cn1ncc2c([nH]c3ccc(C)cc32)c1=O	.	.	18%[46.1 µM]	.	.
O=C(Nc1ccccc1F)Nc1ccccc1N1CCCCC1	-17%	10.0*	?	-20%	11
COc1cc(/C=N/N2C(=O)C3C4C=CC(CC4)C3C2=O)ccc1O (stereo not given)	7%[46.1 µM]	42	2%[46.1 µM]	0%	57*
CC(C)(C)S(=O)(=O)c1cnc(N2CCCCC2)nc1N	?	19*	12%	2%	25
[NH-]c1ncnc2c1N=C[N+]2=CC=CCO	.	-3	.	10%	-10
CCc1nc2c(OCc3cc(Cl)cc(Cl)c3)cccn2c1N(C)C(=O)Nc1ccccc1OC	.	.	.	-16%	.
COc1ccc(NC(=O)Nc2ccccc2F)c([N+](=O)[O-])c1	.	26*	.	0%	69*
O=C(O)c1ccc(NC(=S)NC(=O)c2cccnc2)cc1	26%[46.1 µM]	4	25%[46.1 µM]	2%	29
SMILES	MARV entry inh	CHX counter	LASV entry inh	AMA1 RON2 block	Shiga toxin inh
COc1ccc(NC(=O)Oc2ccccc2)cc1Cl	-1%	1	-4%	11%	13
COc1cccc(NC(=O)CN(C)C(=O)CC(NC(=O)c2ccccc2Cl)c2ccccc2)c1 (stereo not given)	.	.	.	62%	.
COc1ccc2c(c1)NC(c1ccc(N(C)C)cc1)c1cccn1-2 (stereo not given)	?	25*	-6%[46.1 µM]	41%	79*
Cc1c(Cl)cccc1NC(=S)NC(=O)c1cncc(Br)c1	-5%[46.1 µM]	.	3.2µM*	60%	.
COc1cc(/C=N/N2C(=O)c3ccccc3C2=O)ccc1O	-16%	20*	21%	17%	0
O=C1c2ccccc2C(=O)N1/N=C/c1ccc(O)c(O)c1O	-13%[46.1 µM]	24*	0%	-23%	55*
Cc1ccc(C(=O)N/C(=C\c2ccco2)C(=O)NCCCn2ccnc2)cc1C	-12%	4	5%	17µM*	13
CCSc1ccc(C(=O)Nc2cccc(C)n2)cc1[N+](=O)[O-]	13%	10.0*	-8%	-1%	23*
Cc1cccc(NC(=S)NCc2ccccn2)c1	6%	28	16%	14%	42
Cc1ccccc1Cn1ccc(NC(=O)c2nn3cccnc3c2Cl)n1	-6%[46.1 µM]	22*	12%[46.1 µM]	9%	47
O=C(NC(=S)Nc1ccc(Cl)cn1)c1cccs1	?	63*	?	0%	99*
O=C(Nc1ccccc1N1CCCCC1)c1ccc(F)cc1	-17%	-3	-13%	-3%	-9
CCCN(Cc1nnc(-c2cccs2)o1)C(=O)c1cccc(S(=O)(=O)N2CCOCC2)c1	-8%	.	2%	-3%[11.6 µM]	.
CC(C)N(Cc1nnc(-c2ccccc2Cl)o1)C(=O)c1cccc(C#N)c1	1%	-3	.	.	-17
O=C1O/C(=C\c2ccccc2)c2ccccc21	-2%	31*	10%	53%	45*
c1ccc(-c2cn3c(n2)-c2ccccc2C3)cc1	?	26*	4.5µM*	-2%	45*
Cc1nc(N2CCCC2)ncc1C(=O)N1CCN(c2ccccc2F)CC1	.	.	20%[46.1 µM]	.	.
O=C(NC(=S)NCCSc1ccccc1)c1cccnc1	?	27*	7%	29%	37*
COc1ccc(/C=N/NC(=O)c2cccc(NC(=O)c3ccccc3)c2)c(C(=O)O)c1OC	-25%	32*	17%	23%	28
CCOC(=O)C1CCCN(c2nc3c(S(=O)(=O)c4ccc(C)c(C)c4)nnn3c3ccc(Cl)cc23)C1 (stereo not given)	2%[46.1 µM]	.	.	.	.
Cc1ccccc1NC(=S)NC(=O)c1cncc(Br)c1	?	7	?	42%	-76
O=C(C#Cc1ccccc1)Nc1ccccc1F	.	34*	.	4%	59
Cc1cc(Cl)ccc1OCC(=O)NC(=S)Nc1ccc(Cl)cn1	.	-2	.	0%	-5
Cc1ccc(S(=O)(=O)N2CCCC(C(=O)NCCc3ccc(Cl)cc3)C2)cc1 (stereo not given)	.	.	.	-4%	.
Cc1nn(C(=O)c2cc3sccc3[nH]2)c(C)c1C	13%	43*	?	-5%	92*
SMILES	MARV entry inh	CHX counter	LASV entry inh	AMA1 RON2 block	Shiga toxin inh
O=C(NC(=S)Nc1cccnc1)c1cccc(Br)c1	?	17*	1%[46.1 µM]	78%	63*
O=C(NC(=S)Nc1cccnc1)c1ccccc1	?	28*	.	-2%	71*
Cc1ccc(NC(=O)C(NCc2ccccn2)c2ccccc2)cc1 (stereo not given)	?	37*	3%	35%	101*
Cc1ccccc1N=C1C(=O)Nc2ccccc21	-5%	.	30%	5%	.
COc1ccc(C(=O)NC(=S)Nc2cccnc2)cc1OC	?	24	-3%	-4%	4
CC(=O)Nc1ccc2c(c1)Cc1c(F)cccc1-2	8%	.	?	-14%	.
Nc1c(C(=O)Nc2ccc(S(=O)(=O)N3CCCC3)cc2)sc2nc3cc4c(cc3cc12)CCC4	?	27*	?	0%	22*
COc1ccc(C(=O)N=C2SC3CS(=O)(=O)CC3N2Cc2ccc(F)cc2)cc1 (stereo not given)	.	16	.	-2%	15
O=C(Nc1ccccc1F)Nc1ccccc1Br	.	25*	.	-11%	68*
